Holding throughout (test): NCI-60 one-dose screen, 48 h (100 = growth as untreated, 0 = no growth, -100 = all killed)
One test has as its system SK-MEL-2 melanoma. Conditions: 10 µM unless noted.
For another test, the system named is EKVX NSCLC. Conditions: 10 µM unless noted.
The test system of the next test is SN12C renal. Conditions: 10 µM unless noted.
The next test has as its system UO-31 renal. Conditions: 10 µM unless noted.
A further test concerns TK-10 renal. Conditions: 10 µM unless noted.
For the next test, the system named is ACHN renal. Conditions: 10 µM unless noted.
The subject of another test is CAKI-1 renal. Conditions: 10 µM unless noted.
Another test has as its system A498 renal. Conditions: 10 µM unless noted.
The next test concerns CCRF-CEM leukemia. Conditions: 10 µM unless noted.
Another test has as its system MOLT-4 leukemia. Conditions: 10 µM unless noted.
In another test the test system is SR leukemia. Conditions: 10 µM unless noted.
The subject of a further test is RPMI-8226 leukemia. Conditions: 10 µM unless noted.
A further test deals with OVCAR-8 ovarian. Conditions: 10 µM unless noted.
For another test, the system named is OVCAR-5 ovarian. Conditions: 10 µM unless noted.
A further test relates to OVCAR-4 ovarian. Conditions: 10 µM.
For the next test, the system named is SK-OV-3 ovarian. Conditions: 10 µM unless noted.
The subject of the next test is OVCAR-3 ovarian. Conditions: 10 µM unless noted.
Another test deals with HS 578T breast. Conditions: 10 µM unless noted.
Another test relates to NCI/ADR-RES ovarian. Conditions: 10 µM unless noted.
The next test deals with IGROV1 ovarian. Conditions: 10 µM unless noted.

Results on 8 compounds are retold here after PubChem BioAssay (NCI).

SMILES strings stand for the structures. Compounds without any hit were thinned out: in the full panel of roughly 83,000, 20% have a hit.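 Growth was measured after 48 h exposure to one concentration of compound in 96-well plates. Values under 10 count as active.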 Values without a mark were called inactive. Active and inactive are the calls of the source.

In the case of `COc1ccc(OC)c(NC=O)c1`, the growth in the test on SK-MEL-2 melanoma is 116%; with EKVX NSCLC it was 101%; in the test on SN12C renal, 107%; in the test with UO-31 renal, 92%; in the test with TK-10 renal it was 102%; in the test with ACHN renal, 106%. Besides, the growth in the test on CAKI-1 renal is 95.7%; with A498 renal it was 103%; with CCRF-CEM leukemia it was 127%; in the test with MOLT-4 leukemia, 88.2%; in the test with SR leukemia it was 83.3%; in the test with RPMI-8226 leukemia, 127%. Besides, the growth with OVCAR-8 ovarian is 104%; in the test on OVCAR-5 ovarian, 108%; in the test on OVCAR-4 ovarian, 103%; in the test on SK-OV-3 ovarian, 110%; in the test on OVCAR-3 ovarian it was 117%; in the test on HS 578T breast it was 106%. The growth with NCI/ADR-RES ovarian was 109%.
With `CC1(C)CC(=O)c2c(ccc(C(=O)C[C@@H](N)CO)c2N)O1`, the growth with SK-MEL-2 melanoma was 9.07% (active); in the test on EKVX NSCLC, 80.7%; in the test with SN12C renal it was 14.8%; in the test with UO-31 renal, 25.1%; in the test on TK-10 renal, 61.4%; in the test with ACHN renal, 36.3%. Also, the growth is 4.82% (active) in the test on CAKI-1 renal; -70.4% (active) with A498 renal; 13% in the test with CCRF-CEM leukemia; 21% in the test with MOLT-4 leukemia; 14.7% in the test with SR leukemia; 0.0254% (active) in the test with RPMI-8226 leukemia. For the same compound, the growth with OVCAR-8 ovarian was 7.69% (active); in the test with OVCAR-5 ovarian, 49.8%; in the test on OVCAR-4 ovarian, 71.1%; in the test on IGROV1 ovarian, 12.9%; in the test with OVCAR-3 ovarian, 0.385% (active); with HS 578T breast it was 84.7%. Also, the growth in the test with NCI/ADR-RES ovarian is 35%.
As for `CCC(Br)(CC)C(=O)c1ccc(OCC(=O)O)c(Cl)c1Cl`, the growth in the test on SK-MEL-2 melanoma is 94.6%; in the test on EKVX NSCLC, 95.3%; in the test with SN12C renal it was 89.1%; in the test with UO-31 renal, 92.1%; with TK-10 renal it was 125%; in the test with ACHN renal, 108%. Besides, the growth is 83.8% in the test with CAKI-1 renal; 97.1% in the test on A498 renal; 116% in the test on CCRF-CEM leukemia; 109% in the test on MOLT-4 leukemia; 120% in the test on SR leukemia; 121% in the test with RPMI-8226 leukemia. Further, the growth in the test on OVCAR-8 ovarian was 97.4%; in the test on OVCAR-5 ovarian it was 106%; in the test with OVCAR-4 ovarian, 97.4%; in the test on SK-OV-3 ovarian it was 94.3%; in the test on HS 578T breast it was 107%; in the test on NCI/ADR-RES ovarian, 99.1%.
With `CC1=CC[C@@H]2C(C)(C)[C@@H](O)CC[C@@]2(C)[C@@H]1COc1ccc2ccc(=O)oc2c1`, the growth in the test on SK-MEL-2 melanoma is 68.1%; in the test with EKVX NSCLC, 72.4%; in the test with SN12C renal it was 32.5%; in the test with UO-31 renal, 2.21% (active); in the test on TK-10 renal it was 82.3%; with ACHN renal, 48.6%. In addition, the growth in the test on CAKI-1 renal was 36.5%; with A498 renal, 83.2%; in the test with CCRF-CEM leukemia it was 41.7%; with MOLT-4 leukemia it was 37.3%; in the test on SR leukemia it was 71.5%; in the test with RPMI-8226 leukemia, 19.8%. For the same compound, the growth is 30.5% in the test with OVCAR-8 ovarian; 98% in the test with OVCAR-5 ovarian; 31% with OVCAR-4 ovarian; 57.9% with IGROV1 ovarian; 41.2% with OVCAR-3 ovarian; 44.2% with HS 578T breast. For the same compound, the growth with NCI/ADR-RES ovarian is 17.5%.
In the case of `Fc1cc2[nH]ncc2c2c3c(c(-c4cn[nH]c4)nc12)CCCC3`, the growth in the test with SK-MEL-2 melanoma is -30.7% (active); with EKVX NSCLC it was 13.1%; in the test on SN12C renal, 7.63% (active); in the test on UO-31 renal, -13.7% (active); in the test on TK-10 renal it was 20%; in the test on ACHN renal, 1.61% (active). In addition, the growth in the test with CAKI-1 renal was 2.83% (active); in the test on A498 renal, -56.5% (active); in the test on CCRF-CEM leukemia, 7.75% (active); with MOLT-4 leukemia it was 2.1% (active); in the test with SR leukemia, 13.8%; in the test with RPMI-8226 leukemia, 1.77% (active). Moreover, the growth was 4.78% (active) in the test on OVCAR-8 ovarian; 4.24% (active) with OVCAR-5 ovarian; 16.1% with OVCAR-4 ovarian; 1.4% (active) in the test with IGROV1 ovarian; 7.22% (active) in the test on OVCAR-3 ovarian; -3.3% (active) in the test with HS 578T breast.
With `Cc1ccc(S(=O)(=O)Nc2ccccc2)cc1N`, the growth with SK-MEL-2 melanoma is 87.4%; in the test with EKVX NSCLC it was 116%; with SN12C renal it was 91.3%; with UO-31 renal it was 81.2%; with TK-10 renal it was 121%; in the test on ACHN renal, 101%. Also, the growth is 89.5% with CAKI-1 renal; 76.9% in the test with A498 renal; 110% in the test with CCRF-CEM leukemia; 96.6% in the test on MOLT-4 leukemia; 92.2% with SR leukemia; 123% in the test with RPMI-8226 leukemia. For the same compound, the growth is 95.4% in the test on OVCAR-8 ovarian; 91.3% in the test with OVCAR-5 ovarian; 111% with OVCAR-4 ovarian; 104% with SK-OV-3 ovarian; 95.6% in the test with OVCAR-3 ovarian; 91% in the test on NCI/ADR-RES ovarian.
For the compound `Nc1ccc(NC(=O)c2ccccc2)c2c1C(=O)c1ccccc1C2=O`, the growth in the test with SK-MEL-2 melanoma is 108%; in the test with EKVX NSCLC, 76.3%; in the test on SN12C renal, 97.8%; in the test with UO-31 renal, 74.2%; in the test on TK-10 renal, 96.1%; with ACHN renal it was 92.6%. Also, the growth is 96.7% in the test on CAKI-1 renal; 113% in the test with A498 renal; 91.1% in the test on CCRF-CEM leukemia; 106% in the test on MOLT-4 leukemia; 96.8% in the test with SR leukemia; 102% in the test on RPMI-8226 leukemia. The growth in the test on OVCAR-8 ovarian was 96.9%; in the test on OVCAR-5 ovarian it was 117%; in the test on OVCAR-4 ovarian it was 103%; in the test with SK-OV-3 ovarian it was 112%; in the test on NCI/ADR-RES ovarian it was 99.6%.
Turning to `COc1ccc(/C=C2\N=C(Nc3ccccc3)N(NC(=O)c3ccccn3)C2=O)cc1`, the growth is 102% with SK-MEL-2 melanoma; 91.5% in the test on EKVX NSCLC; 94.7% with SN12C renal; 72.3% with UO-31 renal; 127% in the test with TK-10 renal; 99.4% in the test on ACHN renal. In addition, the growth was 87.5% in the test with CAKI-1 renal; 81.5% in the test on A498 renal; 99.2% in the test with CCRF-CEM leukemia; 76.7% in the test with MOLT-4 leukemia; 95.2% in the test with SR leukemia; 88.2% in the test with RPMI-8226 leukemia. The growth with OVCAR-8 ovarian was 100%; in the test on OVCAR-5 ovarian it was 122%; with OVCAR-4 ovarian, 90%; in the test on IGROV1 ovarian, 95.7%; in the test with OVCAR-3 ovarian, 105%; in the test on HS 578T breast, 95.3%. In addition, the growth with NCI/ADR-RES ovarian is 97%.
